Screening results deposited in PubChem by National Center for Advancing Translational Sciences (NCATS).
The sample as a whole holds a higher share of hits than the screen did.
Cycloheximide cs: Cycloheximide Counterscreen for Small Molecule Inhibitors of Shiga Toxin; cell reporter, cycloheximide protein synthesis inhibition counterscreen; max response, %; hit rate 12% among 300,000; in the data active means max response mostly above about 13%, no sharp cut-off; inactive means mostly below about 14%; further: read at 38.3 µM for the half of the compounds with a filed dose
LmPK inhibitor: qHTS Assay for Inhibitors of Leishmania Mexicana Pyruvate Kinase (LmPK). Q27686. purified LmPK, Kinase-Glo ATP luminescence, 1 h. Potency, µM (doses to about 57.5 µM), most hits filed as inhibitors. hit rate 0.37% among 290,000. AID 1721, 2009
Target sequence (Q27686 whole entry, looked up): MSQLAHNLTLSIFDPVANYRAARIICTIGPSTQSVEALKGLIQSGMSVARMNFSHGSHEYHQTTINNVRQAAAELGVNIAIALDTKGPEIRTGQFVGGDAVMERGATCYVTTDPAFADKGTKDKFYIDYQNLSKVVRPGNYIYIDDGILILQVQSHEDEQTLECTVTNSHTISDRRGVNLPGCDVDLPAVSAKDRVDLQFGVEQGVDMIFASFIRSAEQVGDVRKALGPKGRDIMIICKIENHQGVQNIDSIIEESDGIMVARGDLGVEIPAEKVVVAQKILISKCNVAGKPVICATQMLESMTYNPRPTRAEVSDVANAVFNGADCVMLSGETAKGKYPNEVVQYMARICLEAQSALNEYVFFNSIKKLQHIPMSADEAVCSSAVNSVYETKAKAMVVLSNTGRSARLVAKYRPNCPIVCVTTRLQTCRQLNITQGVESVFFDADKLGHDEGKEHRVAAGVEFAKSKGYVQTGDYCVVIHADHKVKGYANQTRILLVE
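qHTS format; LmPK 0.1 nM; substrates PEP 0.5 mM and ADP 0.1 mM. One-hour room-temperature incubation, then coupled luciferase luminescence; 0.5 nM enzyme wells mark activation.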
FBPA Giardia inh: qHTS Assay for Inhibitors of Fructose-1,6-bisphosphate Aldolase from Giardia Lamblia | purified Giardia FBPA | A8B2U2 | Potency, µM (titrated, usually from 59.6 µM), most hits filed as inhibitors | hit rate 0.71% among 290,000; further: nearly all actives have a fitted effect of over 55% in size
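40 nM FBPA preincubated 10 min at RT with compound (up to 57.5 uM final), then substrate plus GAPDH/TPI/NAD/arsenate coupling and diaphorase/resazurin added. Fluorescence read after 20 min at RT, 525/598 nm.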
Shiga toxin inh: A qHTS for Small Molecule Inhibitors of Shiga Toxin. Vero cells, Shiga toxin protein synthesis inhibition reporter. inhibition, % at 38.7 µM. AID 2315, 2010. hit rate 9.2% among 290,000; in the data active means inhibition mostly above about 28%, no sharp cut-off; inactive means mostly below about 43%
RE007 growth inh: qHTS Assay for Inhibitors of the HIV-1 protein Vpr; S. pombe RE007 Vpr strain, BacTiter-Glo ATP luminescence, 24 h; Potency, µM (series often up to 92.2 µM), most hits filed as inhibitors; hit rate 0.21% among 360,000; AID 651644, 2012; active means well fitted falling curve with a large enough effect; inconclusive means small, poorly fitted or top-dose-only effect; inactive means no such curve, though single readings can be large or run the other way; further: nearly all actives have a fitted effect of over 50% in size
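Fission yeast RE007 carrying one integrated HIV-1 vpr copy, seeded at OD 0.01 in PMG+AL medium with 23 nL pinned compound. Grown 24 h at 30 degrees; viability read by BacTiter-Glo luminescence after 5 min.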
TbPYK inhibitor: qHTS of Trypanosoma Brucei Inhibitors. pyruvate kinase (Trypanosoma brucei), Q57TT1. TbPYK enzyme, Kinase-Glo Plus ATP luminescence, 45 min. Potency, µM (top dose mostly 76.8 µM), actives largely listed as inhibitors. hit rate 0.12% among 410,000; further: nearly all actives have a fitted effect of over 50% in size
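Quantitative HTS: titrated library compounds versus trypanosomal pyruvate kinase in TEA buffer (pH 7.2) containing KCl, MgCl2, BSA and Tween-20. Reactions were initiated with ADP, 130 uM final. Kinase-Glo Plus luminescence was read after 45 min at RT.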
Of the large screens only hits and unclear results are named; the others gave an inactive call. Unless noted, the call rests on the fitted dose curve; in most records, active means well fitted curve in the direction sought with a large enough effect; inconclusive means small, poorly fitted or top-dose-only effect, or another doubt; inactive means no such curve, though single readings can be large; an effect the other way counts as inactive or inconclusive.

CN(C)S(=O)(=O)c1ccc(NC(=O)c2ccc3ncsc3c2)cc1	Shiga toxin inh 62.2
O=C(NCCCN1CCCC1=O)c1csc2ccccc12	Cycloheximide cs 12
Cc1sc(NC(=O)c2ccco2)nc1-c1ccccc1	Cycloheximide cs 44.5, Shiga toxin inh 102.7
Nc1cccn2c(-c3ccc(Cl)c(Cl)c3)cnc12	Cycloheximide cs 74, Shiga toxin inh 92, RE007 growth inh inconclusive
Cc1ccc(C(=O)NCc2ccccc2)c(F)c1F	Shiga toxin inh 65
Cn1nc(CSc2ccccc2)c(C=O)c1Cl	Cycloheximide cs 40.8
CSc1ccc(CNc2ccccn2)cc1	Cycloheximide cs 38, Shiga toxin inh 117
CCn1c2ccccc2c2cc(CN3CCN(Cc4ccc(Br)cc4)CC3)ccc21	none (no result: Cycloheximide cs, LmPK inhibitor, FBPA Giardia inh, Shiga toxin inh, RE007 growth inh)
CN(C)C(Cc1ccccc1)C(=O)c1ccc(-c2ccccc2)cc1 (configuration not stated)	none
O=C(Cn1ncn2c(cc3cc(F)ccc32)c1=O)NC1CCCCC1	none (no result: Cycloheximide cs, LmPK inhibitor, FBPA Giardia inh, Shiga toxin inh, RE007 growth inh)
Cc1ccc(-n2c(C)cc(C)c(C#N)c2=O)cc1	none
Cc1ccsc1C(=O)Nc1ccc(C(=O)O)cc1	LmPK inhibitor 14µM, RE007 growth inh inconclusive
CC(=O)c1cccc(NC(=O)c2ccco2)c1	none
COc1ccc(-c2cn3nc(N4CCCC(C(=O)Nc5ccccc5F)C4)sc3n2)cc1 (configuration not stated)	none (no result: Cycloheximide cs, LmPK inhibitor, FBPA Giardia inh, Shiga toxin inh, RE007 growth inh)
CCc1ccc2c(COC(=O)c3n[nH]c4ccccc34)cc(=O)oc2c1	Cycloheximide cs 46, Shiga toxin inh 94
Cc1ccc(C)c(C(=O)COc2ccccc2[N+](=O)[O-])c1	Cycloheximide cs 36, Shiga toxin inh 26 (no result: RE007 growth inh)
COc1cc(-n2c(=S)[nH]c3ccccc3c2=O)c(Cl)cc1Cl	none
Cc1ccc(C2CC(c3ccccc3)=NN2c2ccccc2)o1 (configuration not stated)	Cycloheximide cs 21, Shiga toxin inh 64, RE007 growth inh inconclusive
CCC(C)NC(=O)C1CN(S(=O)(=O)c2ccccc2)CCN1S(=O)(=O)c1ccccc1 (configuration not stated)	Cycloheximide cs 25
CCOC(=O)c1c(NC(=O)C(C)Sc2cn(CCNC(=O)c3ccc(OC)cc3)c3ccccc23)sc2c1CCC2 (configuration not stated)	none (no result: Cycloheximide cs, LmPK inhibitor, FBPA Giardia inh, Shiga toxin inh, RE007 growth inh)
CC(C)NC(=O)C1CCN(c2nc3ccccc3nc2C(F)(F)F)CC1	none (no result: Cycloheximide cs, LmPK inhibitor, FBPA Giardia inh, Shiga toxin inh, RE007 growth inh)
CCN(CC)C(=O)c1ccc(COc2ccccc2Br)o1	none
Cc1nnc2c3ccccc3nc(Nc3ccccc3C(=O)O)n12	none (no result: Cycloheximide cs, LmPK inhibitor, FBPA Giardia inh, Shiga toxin inh, RE007 growth inh)
O=c1c2c([N+](=O)[O-])cc([N+](=O)[O-])cc2nc2ccccn12	none
O=C(NC1CCCCCCC1)c1c(O)c2ccccc2[nH]c1=O	Cycloheximide cs 15.9, Shiga toxin inh 47.0
CCn1cc2nc(SCc3cc(C)ccc3C)n(CCc3ccccc3)c(=O)c2n1	none (no result: Cycloheximide cs, LmPK inhibitor, FBPA Giardia inh, Shiga toxin inh, RE007 growth inh)
COc1cc(NC(=O)CN2CCCN(Cc3cccc(F)c3)S2(=O)=O)cc(OC)c1	none (no result: Cycloheximide cs, LmPK inhibitor, FBPA Giardia inh, Shiga toxin inh, RE007 growth inh)
COc1ccc(C(=O)C(Cc2ccccc2)N(C)C)cc1 (configuration not stated)	Cycloheximide cs 30.6, Shiga toxin inh 42.4
CN(C)c1ccc(/C=N/NC(=O)c2ccn(C)n2)cc1	Cycloheximide cs 33, Shiga toxin inh 34
Cc1ccc(C)n1-c1nnc(N2CCC(C(=O)Nc3ccccc3Br)CC2)s1	none (no result: Cycloheximide cs, LmPK inhibitor, FBPA Giardia inh, Shiga toxin inh, RE007 growth inh)
CC(=O)Nc1cccc(OCC(=O)Nc2sccc2C(N)=O)c1	Cycloheximide cs 48.8, Shiga toxin inh 69.5
Cc1cc(NCc2ccc(Cl)cc2)n2cnnc2n1	none (no result: Cycloheximide cs, LmPK inhibitor, FBPA Giardia inh, Shiga toxin inh, RE007 growth inh)
NNc1ncnc2c1cnn2-c1ccccc1	Cycloheximide cs 38
Cc1nc(NC(=O)CCc2ccccc2)ccc1Br	Cycloheximide cs 32.4, Shiga toxin inh 137.5
Cc1ccccc1N(CC(=O)NCc1ccco1)C(=O)CCC(=O)Nc1nccs1	none
Cc1cccc(-n2c(C)cc(/C=N/O)c2C)c1	none
Cc1nccc(-c2cc(-c3ccc(Cl)cc3Cl)no2)n1	Cycloheximide cs 36, Shiga toxin inh 97
Cc1ccc(C)c(N2CCN(C(=O)c3cc4c(=O)oc5ccccc5c4s3)CC2)c1	none (no result: Cycloheximide cs, LmPK inhibitor, FBPA Giardia inh, Shiga toxin inh, RE007 growth inh)
